Laboratory results from PubChem BioAssay (NCI).
About 83,000 compounds went through this panel and 20% of them were active in at least one assay; those are over-represented in the sample as a whole.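 Single-concentration screen, 48 h exposure, 96-well plates. Endpoint: percent growth. Below 10 = active.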 The source made the active and inactive calls.

Tests used:
Assay in all cases: NCI-60 one-dose screen, 48 h (100 = growth as untreated, 0 = no growth, -100 = all killed)
Details in all cases: 10 µM unless noted
[1] = tested on: DU-145 prostate
[2] = tested on: K-562 leukemia
[3] = tested on: MALME-3M melanoma
[4] = tested on: MDA-MB-231 breast
[5] = tested on: RXF 393 renal
[6] = tested on: SF-268 CNS
[7] = tested on: SF-295 CNS
[8] = tested on: SF-539 CNS
[9] = tested on: UACC-257 melanoma
[10] = tested on: M14 melanoma
[11] = tested on: HCT-15 colon
[12] = tested on: HT29 colon
[13] = tested on: SNB-75 CNS
[14] = tested on: SNB-19 CNS
[15] = tested on: U251 CNS
[16] = tested on: PC-3 prostate
[17] = tested on: SK-MEL-5 melanoma
[18] = tested on: UACC-62 melanoma
[19] = tested on: LOX IMVI melanoma
[20] = tested on: SK-MEL-28 melanoma

Measured: growth

COc1cc(C)c(Cc2cnc(N)nc2N)cc1OC
inactive: [1] 120% | [2] 110% | [3] 99.3% | [4] 109% | [5] 123% | [6] 108% | [7] 103% | [8] 98.6% | [9] 111% | [10] 105% | [11] 113% | [12] 109% | [13] 104% | [14] 98.9% | [15] 97.7% | [16] 94.3% | [17] 105% | [18] 99.5% | [19] 94.9% | [20] 118%

NC[C@@H]1O[C@H](O[C@@H]2[C@@H](CO)OC(O[C@@H]3[C@@H](O)[C@H](N)C[C@H](N)[C@H]3OC3O[C@H](CN)[C@@H](O)[C@H](O)[C@H]3N)[C@@H]2O)[C@H](N)[C@@H](O)[C@@H]1O (stereo not given in full)
inactive: [1] 112% | [2] 113% | [3] 105% | [4] 104% | [5] 114% | [6] 113% | [7] 107% | [8] 89.3% | [9] 106% | [10] 104% | [11] 103% | [12] 109% | [13] 106% | [14] 115% | [15] 102% | [16] 111% | [17] 106% | [18] 118% | [19] 101% | [20] 111%

C=C(C)C1CCC2(C)OC2C1 (stereo not given)
inactive: [1] 122% | [2] 135% | [3] 95.7% | [4] 102% | [5] 204% | [6] 115% | [7] 96.7% | [8] 103% | [9] 132% | [10] 108% | [11] 112% | [12] 109% | [13] 80.4% | [14] 110% | [15] 118% | [16] 109% | [17] 109% | [18] 103% | [19] 108% | [20] 127%

Cc1cc2nc3ccc(N=Nc4ccc(N(C)C)cc4)cc3n(-c3ccccc3)c-2cc1=N
active: [1] -98.2% | [3] -92.7% | [4] -27.9% | [5] -87.8% | [6] -78.1% | [7] -89.4% | [8] -89.4% | [9] -95.7% | [10] -78.4% | [11] -77.2% | [12] -67% | [13] -84% | [14] -93.7% | [15] -69.4% | [16] -72.3% | [17] -95.3% | [18] -76.7% | [19] -66.5% | [20] -96.6%
inactive: [2] 17.9%

COc1c(B(O)O)cc(F)cc1-c1nc2ccc3[nH]ncc3c2c2c1CCCC2
active: [5] -34.5% | [6] 9.38% | [8] -13.4% | [11] 3.63% | [13] -94.5% | [19] 2.28%
inactive: [1] 11.1% | [2] 30.5% | [3] 20.3% | [4] 22% | [7] 10.8% | [9] 20.1% | [10] 28.3% | [12] 13% | [14] 11.3% | [15] 11.8% | [16] 13.3% | [17] 17.1% | [18] 20.6% | [20] 21.3%

CC(=O)CC(c1cccs1)c1c(-c2ccccc2)[nH]c2ccccc12 (stereo not given)
inactive: [1] 103% | [2] 77.2% | [3] 104% | [4] 86.9% | [5] 99.9% | [6] 85.6% | [7] 80.4% | [8] 98.9% | [9] 103% | [10] 94.5% | [11] 80.7% | [12] 98.2% | [13] 40.7% | [14] 96% | [15] 93.8% | [16] 77.3% | [17] 95.3% | [18] 77.9% | [19] 81.7% | [20] 102%

COc1nc2ccccc2cc1-c1nc2c(cnn2-c2ccccc2)c(=O)[nH]1
inactive: [1] 61% | [2] 16.7% | [3] 75.6% | [4] 58.3% | [5] 67.1% | [6] 53.6% | [7] 43.8% | [8] 28.9% | [9] 55.5% | [10] 23.9% | [11] 24.8% | [13] 28.2% | [14] 42.1% | [15] 37.8% | [16] 41.2% | [17] 41.7% | [18] 36.3% | [19] 35% | [20] 56.7%
active: [12] 9.45%

Cc1ccc(S(=O)(=O)N/N=C/C2(c3ccccc3)CC2)cc1
inactive: [1] 114% | [2] 97.8% | [3] 110% | [4] 102% | [5] 94.4% | [6] 111% | [7] 94.7% | [8] 114% | [9] 99.7% | [10] 115% | [11] 115% | [12] 109% | [13] 88.2% | [14] 99.3% | [15] 103% | [16] 93.7% | [17] 105% | [18] 102% | [19] 96.9% | [20] 106%

Cc1nc2ccccc2c(/C=C/c2ccc(Cl)cc2)c1C(=O)/C=C/c1cccs1
inactive: [1] 79% | [2] 44.7% | [3] 107% | [4] 75.8% | [5] 83.7% | [6] 78.8% | [7] 82% | [8] 99.5% | [9] 79.9% | [10] 82% | [11] 52.1% | [12] 52.8% | [13] 56.7% | [14] 86.7% | [15] 77.5% | [16] 54% | [17] 76.6% | [18] 68.4% | [19] 79.6% | [20] 95.7%

Cc1ccc(/C=C2\Oc3ccc(O)c(O)c3C2=O)cc1
inactive: [1] 46.1% | [2] 19.2% | [3] 66.1% | [4] 56.1% | [5] 27.4% | [6] 37.5% | [7] 54% | [8] 32.7% | [9] 96.6% | [10] 56.1% | [12] 87.8% | [13] 32.5% | [14] 37.9% | [15] 20.2% | [16] 43.3% | [17] 47.3% | [18] 45.3% | [19] 16.9% | [20] 53.6%
active: [11] 9.23%

Cc1c(C(=O)/C=C/Nc2c(Cl)cc(S(N)(=O)=O)cc2Cl)sc2nc3ccccc3n12
inactive: [1] 107% | [2] 105% | [3] 105% | [4] 102% | [5] 115% | [6] 95.4% | [7] 101% | [8] 96.6% | [9] 105% | [10] 106% | [11] 105% | [12] 108% | [13] 93.6% | [14] 99.3% | [15] 107% | [16] 104% | [17] 104% | [18] 101% | [19] 97.3% | [20] 103%

Cc1ccc(-c2nc(SCC(=O)Nc3nc(-c4ccc(Cl)cc4)cs3)[nH]c(=O)c2C#N)cc1
inactive: [1] 103% | [2] 97.1% | [3] 109% | [4] 110% | [5] 114% | [6] 98.1% | [7] 101% | [8] 117% | [9] 88% | [10] 91.7% | [11] 90.2% | [12] 95.9% | [13] 87.4% | [14] 108% | [15] 94% | [16] 90.3% | [17] 102% | [18] 90.5% | [19] 108% | [20] 108%

S=c1nc(-c2ccccc2)oc(=NC2CCCCC2)n1C1CCCCC1
inactive: [1] 13.4% | [3] 94.9% | [4] 81.8% | [5] 81.5% | [6] 34.1% | [8] 65.2% | [9] 95% | [10] 84.8% | [11] 16.1% | [12] 49.5% | [13] 68.2% | [14] 28.7% | [15] 18.8% | [17] 66.1% | [18] 70.9% | [19] 30.1% | [20] 107%
active: [2] -42.6% | [7] 2.95% | [16] 3.69%

O=c1c2cccc(F)c2sc2c(NCCCNCCO)nc3ccccc3c12
active: [2] -20% | [4] 5.79% | [10] -58.5% | [12] -39.8% | [19] -86.6%
inactive: [1] 23.7% | [3] 74% | [5] 50.8% | [6] 41.9% | [7] 63.7% | [8] 41.1% | [9] 85.6% | [11] 11.4% | [13] 45.5% | [14] 44.1% | [15] 38.8% | [16] 38.3% | [17] 71.7% | [18] 59.8% | [20] 64.2%

Nc1cc2c(cc1Br)-c1cc(Cl)ccc1C2=O
inactive: [1] 107% | [2] 93.2% | [3] 107% | [4] 79.8% | [5] 101% | [6] 90.6% | [7] 106% | [8] 99.2% | [9] 103% | [10] 105% | [11] 102% | [12] 102% | [13] 96.8% | [14] 104% | [15] 98.1% | [16] 95.2% | [17] 90.9% | [18] 96.3% | [19] 102% | [20] 106%
